Inconclusive results are not listed. Active and inactive are the calls of the source. Unless noted, calls follow the shape of the dose curve; as a rule, active = well fitted curve in the direction sought with a large enough effect; inconclusive = small, poorly fitted or top-dose-only effect, or another doubt; inactive = no such curve, though single readings can be large; an effect the other way counts as inactive or inconclusive.

The text below walks through data of PubChem BioAssay (NCATS).

For test [1], the target named is Lysosomal acid glucosylceramidase (Homo sapiens) (UniProt P04062). Description: Glucocerebrosidase-p2 (AID 348; in the data active = potency below about 10 µM; also: potency is read from the fitted curve at half-maximal effect). Conditions: purified GBA, blue fluorogenic substrate, 40 min. A digest of the protocol: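 Normal human glucocerebrosidase (0.2 nM) with blue fluorogenic substrate (80 uM final) in citrate/phosphate pH 5.9 with 10mM sodium taurocholate, 0.01% tween-20; 40 min RT, NaOH/glycine stop; fluorescence Ex 365/Em 440; AC50 from a titration from 0.6 nM upwards.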

Test [2] can be described thus: AP1 Signaling Pathway (AID 357; active = well fitted curve in either direction with a large enough effect, not every such curve was filed as active; also: % is scaled to controls: 0 for no effect and ±100 for the full control effect). The note with it: ME-180 AP-1-bla reporter, EGF-induced, beta-lactamase ratio, 5 h; at 7.69 µM (top of the series) unless noted. An outline of the steps: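 Titration-series screen for positive or negative modulators of EC50 EGF-induced signaling in ME-180 cells carrying an AP-1-driven beta-lactamase reporter. After 5 hours at 37 degrees Celsius, CCF4 460nm/530nm emission ratio gave %Activity; AC50 values derived.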

Test [3] concerns the target Cytochrome P450 1A2 (Homo sapiens) (UniProt P05177). The test can be described thus: p450-cyp1a2 (AID 410; calls by dose curve; also: potency is read from the fitted curve at half-maximal effect). The note with it: recombinant CYP1A2, luciferin-ME demethylation, luminescence; series mostly up to 57 µM. A digest of the protocol:
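20nM CYP1A2, 100uM Luciferin-ME (=Km), 100mM KPO4; cpd 10 min RT; +NADPH regen, 60 min RT; stop/detect 20 min; luminescence. Normalized to furafylline 57 uM = full inhibition.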

Test [4] in a line: NFAT Signaling Pathway (AID 444; active = well fitted curve in either direction with a large enough effect, not every such curve was filed as active;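 also: carbachol stimulus at about its EC50 of 1 µM final; % is scaled to controls: 0 for no effect and ±100 for the full control effect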). The note with it: Jurkat NFAT-bla M1, carbachol, beta-lactamase ratio, 5 h; at 7.69 µM (top of the series) unless noted. An outline of the steps:
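Jurkat cells with NFAT-driven β-lactamase reporter and co-expressed M1 receptor, stimulated with carbachol (final 1 uM, ~EC50), compound titration, 5 h at 37 °C. CCF4 loaded 1 h at RT; 460/530 nm ratio gave %activity and AC50.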

A short description of test [5]: Stat Signaling Pathway (AID 446; active = well fitted curve in either direction with a large enough effect, not every such curve was filed as active;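 also: ME-180 cervical cancer cells given 40 pM IL-6 alongside compound; SIE-controlled beta-lactamase reporter measured as 460/530 nm FRET emission ratio; % is scaled to controls: 0 for no effect and ±100 for the full control effect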). The note with it: ME-180 SIE beta-lactamase reporter, IL-6 stimulated, 5 h; at 7.69 µM (top of the series) unless noted. An outline of the steps: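 Overnight-plated ME-180 cells bearing a STAT Inducible Element beta-lactamase reporter; 5 h co-exposure to compound and 40 pM IL-6; values normalized to 300 pM IL-6 and 125 nM JAK inhibitor controls.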

Test [6] addresses Glucocorticoid receptor (Homo sapiens) (UniProt P04150). The test can be described thus: GR-GFP Redistribution (AID 450;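 active = compounds whose dose series gives a full or clear partial fitted curve of increased nuclear translocation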; also: potency is read from the fitted curve at half-maximal effect). The note with it: U2OS GR-GFP nuclear translocation, laser cytometry, 2 h.
For test [7] the target is unchanged. Description: GR-EFC Redistribution (AID 451; calls by dose curve; also: potency is read from the fitted curve at half-maximal effect). The note with it: CHO-K1 GR-EFC translocation, beta-gal luminescence, 2 h. A digest of the protocol: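 CHO-K1 cells expressing nuclear EA and GR-ED fragments of b-gal; compounds titrated up to 46 uM final, 2 h at 37 C. GR nuclear translocation read as complemented b-gal luminescence after 1 h RT detection.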
Test [8] concerns the target Mitogen-activated protein kinase 10 (Mus musculus) (UniProt Q61831). Description: JNK3 AlphaScreen Assay (AID 530; active = well fitted curve in either direction with a large enough effect, not every such curve was filed as active;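 also: kinase came from lysate of stimulated human HepG2 cells; signal reports phosphorylation of biotinylated GST-cJun 1-79 at Ser73 with 10 µM ATP; % is scaled to controls: 0 for no effect and ±100 for the full control effect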). Conditions: JNK3 lysate, c-Jun phosphorylation; series mostly up to 57.1 µM. An outline of the steps: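 HepG2 lysate (IL-1b/TNFa pre-activated) + biotin-GST-cJun 1-79 + anti-pSer73 cJun; cpd titration, 15 min RT; ATP 10 uM start; Tris pH 7.6, MgCl2, DTT, vanadate; beads in EDTA buffer; AlphaScreen.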

For test [9], the target named is 3',5'-cyclic-AMP phosphodiesterase 4B (Homo sapiens) (UniProt Q07343). Description: qHTS Assay for Inhibitors of PDE-IV (AID 607; active = well fitted activation curve with a large enough effect in the main read-out, with a control signal flat, not every such curve was filed as active; also: % of control where 0% means no effect). Conditions: HEK293 ACTOne CNG channel cells, membrane potential fluorescence; series mostly up to 22.9 µM. A digest of the protocol:
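Live HEK293 cells with a modified cyclic nucleotide-gated (CNG) channel report intracellular cAMP via membrane-potential dye fluorescence (ex 535/em 590 nm). Endogenous PDE-IV was targeted. Compounds were tested at up to 22.9 uM final; RO 20-1724 100 uM served as control.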
For orientation: In qHTS, concentration-response curves come from the screen itself.

The target in test [10] is Cytochrome P450 3A4 (Homo sapiens) (UniProt P08684). The test can be described thus: qHTS Assay for Activators of Cytochrome P450 3A4 (AID 885). Also: nearly all actives have a fitted effect of over 65% in size. Conditions: recombinant CYP3A4, Luciferin-PPXE luminescence, 60 min; series mostly up to 57.1 µM. An outline of the steps: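 Using 20nM recombinant human CYP3A4 in potassium phosphate (200mM), substrate Luciferin-PPXE at 25uM, luminescent luciferin detection followed a 60-min RT NADPH reaction; data scaled to 57 uM ketoconazole.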

Test [11] has as its target Cytochrome P450 2C19 (Homo sapiens) (UniProt P33261). Description: qHTS Assay for Inhibitors and Substrates of Cytochrome P450 2C19 (AID 899). Also: nearly all actives have a fitted effect of over 60% in size. Also: potency is read from the fitted curve at half-maximal effect. The note with it: recombinant CYP2C19, luciferin-H EGE luminescence; series mostly up to 57.1 µM. A digest of the protocol:
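Luminescent read-out of luciferin formed from Luciferin-H EGE (10uM, equal to KM). Enzyme 5nM in 50mM KPO4; compound added, 10 min at 37C, then NADPH regenerating system for 60 min at 37C. Full inhibition defined by 57uM ketoconazole.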

A short description of test [12]: qHTS Assay for Lipid Storage Modulators (AID 1519; calls by dose curve). Conditions: Drosophila S3 cells, BODIPY lipid droplet/cell ratio, laser cytometry, cells loaded with oleic acid; for activity change, negative = inhibition: at 57.5 µM (top of the series). A digest of the protocol:
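Cells seeded at 5,000 per well were treated with compounds over a concentration series and loaded with oleic acid (400 uM, as added). Lipid droplet fluorescence (488 nm excitation, 500-530 nm channel) was read by laser-scanning cytometry and normalized to 20 uM Triacsin C.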

The target of test [13] is Dual specificity protein kinase CLK4 (Homo sapiens) (UniProt Q9HAZ1). Description: qHTS Assay for Inhibitors of CDC-like Kinase 4 (Kinase-Glo Assay) (AID 1770). Also: % is scaled to controls: 0 for no effect and ±100 for the full control effect; nearly all actives have a fitted effect of over 65% in size. The note with it: recombinant Clk4, Kinase-Glo ATP depletion luminescence; series mostly up to 66.7 µM. A digest of the protocol: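 Clk4 25 nM, RS peptide 100 uM, ATP 1 uM, pH 7.5 Tris, 10 mM MgCl2, 2.5 mM DTT; 4.5 h RT; ATP depletion read by Kinase-Glo luminescence.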

Test [14] has the same target. The test can be described thus: qHTS Assay for Inhibitors of CDC-like Kinase 4 (ADP-Glo Assay) (AID 1771). Also: % is scaled to controls: 0 for no effect and ±100 for the full control effect; nearly all actives have a fitted effect of over 70% in size. Conditions: recombinant CLK4, ADP-Glo luminescence; series mostly up to 80 µM. A digest of the protocol: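 25 nM Clk4, 100 uM RS peptide, 1 uM ATP (final); 2 mM MgCl2, 0.5 mM EGTA, 2.5 mM DTT, 0.01% Triton X-100; 1 hr RT. ADP-Glo readout: ATP depletion 45 min, conversion/luciferase 30 min, luminescence.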

Test [15] shares this target. The test can be described thus: qHTS Assay for Inhibitors of CDC-like Kinase 4 (ADP-FP Assay) (AID 1795).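 Also: recombinant human CLK4 phosphorylating RS repeat peptide at 1 µM ATP; % is scaled to controls: 0 for no effect and ±100 for the full control effect; nearly all actives have a fitted effect of over 60% in size.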 The note with it: Transcreener ADP fluorescence polarization; series mostly up to 50 µM. An outline of the steps: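 Kinase activity was followed as ADP output, converted from fluorescence polarization with a calibration curve. Reactions ran one hour at low ATP (1 uM) with RS peptide substrate.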

In test [16] the target is Ubiquitin carboxyl-terminal hydrolase 1 (Homo sapiens) (UniProt O94782). The test can be described thus: Inhibitors of USP1/UAF1: Pilot qHTS (AID 504865). Also: nearly all actives have a fitted effect of over 35% in size. Also: potency is read from the fitted curve at half-maximal effect. Conditions: purified USP1/UAF1, Ub-rhodamine cleavage fluorescence; series mostly up to 54.9 µM. A digest of the protocol: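 Enzyme-free wells gave the negative control, while test wells held 1nM USP1/UAF1 preincubated with compound for 15 min at room temperature. Ub-Rho at 150nM final started the reaction, and fluorescence at 480/540 nm was recorded kinetically.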

A short description of test [17]: Primary qHTS for small molecule stabilizers of the endoplasmic reticulum resident proteome: Secreted ER Calcium Modulated Protein (SERCaMP) assay (AID 1508630). Also: % is scaled to controls: 0 for no effect and ±100 for the full control effect. The note with it: SH-SY5Y GLuc-SERCaMP (Gaussia luciferase released on ER calcium loss) secretion, thapsigargin, luminescence; series mostly up to 38.4 µM. A digest of the protocol:
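The SH-SY5Y reporter protocol was run at 3 concentrations up to 38.3 uM (primary) or 11 concentrations (follow-up): 16 h compound, 100 nM thapsigargin for 4 h, then extracellular luciferase luminescence.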

The target in test [18] is Cytochrome P450 3A4 (Homo sapiens) (UniProt P08684). The test can be described thus: qHTS Assay for Inhibitors and Substrates of Cytochrome P450 3A4 (AID 884). Also: nearly all actives have a fitted effect of over 50% in size. Also: potency is read from the fitted curve at half-maximal effect. The note with it: recombinant CYP3A4, Luciferin-PPXE luminescence; series mostly up to 57.1 µM. An outline of the steps: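 Luminescent readout of luciferin produced by CYP3A4 (20 nM) dealkylation of Luciferin-PPXE, 25 uM (its KM). NADPH-driven reaction ran 60 min at RT after 10 min compound preincubation; data scaled to 57 uM ketoconazole as 100% inhibition.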

Test [19] is described as follows: qHTS Assay for Identification of Small Molecule Agonists for Hypoxia Response Element Signaling Pathway (AID 914; active = well fitted activation curve with a large enough effect in the signal ratio, with a control signal flat, not every such curve was filed as active; the % refers to the signal ratio; also: % of control where 0% means no effect). The note with it: ME-180 (cervical carcinoma) HRE-bla reporter, beta-lactamase ratio, CoCl2, 17 h; activation: stronger effect = higher value. An outline of the steps: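 HRE-bla ME-180 cells with beta-lactamase reporter under hypoxia response element, compounds with EC50 CoCl2 for 17 hours at 37 C. CCF4 substrate, 460nm/530nm emission ratio gave %Activity; AC50 from titration series.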

Where [20] appears, read: measured here: cell count channel max response.
[21] abbreviates: measured here: lipid channel max response.

Sequence of Cytochrome P450 3A4 (Homo sapiens) (P08684 whole entry, looked up): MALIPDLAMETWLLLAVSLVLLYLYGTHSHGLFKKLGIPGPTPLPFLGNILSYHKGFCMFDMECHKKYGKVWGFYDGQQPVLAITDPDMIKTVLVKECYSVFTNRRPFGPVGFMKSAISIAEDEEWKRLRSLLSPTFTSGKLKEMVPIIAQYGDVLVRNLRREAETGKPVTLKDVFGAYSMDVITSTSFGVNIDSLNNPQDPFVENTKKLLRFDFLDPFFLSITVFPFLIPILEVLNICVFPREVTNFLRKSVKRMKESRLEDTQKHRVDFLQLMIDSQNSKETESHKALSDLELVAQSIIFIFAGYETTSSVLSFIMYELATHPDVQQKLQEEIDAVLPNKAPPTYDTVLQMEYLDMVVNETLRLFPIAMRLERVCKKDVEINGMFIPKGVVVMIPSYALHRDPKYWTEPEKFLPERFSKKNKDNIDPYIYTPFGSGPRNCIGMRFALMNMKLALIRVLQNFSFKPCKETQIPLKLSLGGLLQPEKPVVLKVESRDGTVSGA
Sequence of Lysosomal acid glucosylceramidase (Homo sapiens) (P04062 whole entry, looked up): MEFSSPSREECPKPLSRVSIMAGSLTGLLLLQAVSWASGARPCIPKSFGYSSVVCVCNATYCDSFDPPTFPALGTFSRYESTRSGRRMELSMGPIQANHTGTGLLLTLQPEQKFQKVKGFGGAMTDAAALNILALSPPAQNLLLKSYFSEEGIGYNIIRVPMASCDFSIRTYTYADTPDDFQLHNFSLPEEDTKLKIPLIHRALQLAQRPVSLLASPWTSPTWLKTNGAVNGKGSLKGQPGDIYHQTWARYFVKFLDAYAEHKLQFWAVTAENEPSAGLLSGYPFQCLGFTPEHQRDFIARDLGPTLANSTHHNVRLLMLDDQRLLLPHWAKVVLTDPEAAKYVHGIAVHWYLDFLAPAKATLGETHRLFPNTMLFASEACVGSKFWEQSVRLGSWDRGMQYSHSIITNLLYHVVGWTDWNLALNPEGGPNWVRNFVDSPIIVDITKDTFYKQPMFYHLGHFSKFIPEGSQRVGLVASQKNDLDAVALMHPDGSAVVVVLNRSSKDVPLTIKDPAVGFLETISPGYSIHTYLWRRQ
Sequence of Ubiquitin carboxyl-terminal hydrolase 1 (Homo sapiens) (O94782 whole entry, looked up): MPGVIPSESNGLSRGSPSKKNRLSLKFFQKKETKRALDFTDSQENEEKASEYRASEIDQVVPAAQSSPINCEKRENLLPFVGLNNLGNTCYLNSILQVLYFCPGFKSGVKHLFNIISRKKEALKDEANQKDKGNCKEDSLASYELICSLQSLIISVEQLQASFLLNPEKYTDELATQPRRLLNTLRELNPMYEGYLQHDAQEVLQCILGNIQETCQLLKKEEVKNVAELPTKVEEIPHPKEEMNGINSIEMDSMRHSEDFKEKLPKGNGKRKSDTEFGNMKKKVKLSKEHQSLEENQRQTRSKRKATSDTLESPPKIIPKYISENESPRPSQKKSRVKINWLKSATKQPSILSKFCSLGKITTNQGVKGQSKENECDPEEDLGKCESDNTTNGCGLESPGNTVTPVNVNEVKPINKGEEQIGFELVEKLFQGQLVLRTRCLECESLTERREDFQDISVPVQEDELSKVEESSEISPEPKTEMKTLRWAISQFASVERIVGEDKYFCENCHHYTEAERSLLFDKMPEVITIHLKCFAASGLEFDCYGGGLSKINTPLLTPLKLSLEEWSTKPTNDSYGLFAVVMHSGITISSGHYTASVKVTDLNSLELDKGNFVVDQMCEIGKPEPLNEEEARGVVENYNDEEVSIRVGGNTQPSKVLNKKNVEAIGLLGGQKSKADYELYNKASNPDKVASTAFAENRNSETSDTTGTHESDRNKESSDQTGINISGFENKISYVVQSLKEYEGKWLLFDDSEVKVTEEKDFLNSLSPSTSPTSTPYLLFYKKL
Sequence of 3',5'-cyclic-AMP phosphodiesterase 4B (Homo sapiens) (Q07343 whole entry, looked up): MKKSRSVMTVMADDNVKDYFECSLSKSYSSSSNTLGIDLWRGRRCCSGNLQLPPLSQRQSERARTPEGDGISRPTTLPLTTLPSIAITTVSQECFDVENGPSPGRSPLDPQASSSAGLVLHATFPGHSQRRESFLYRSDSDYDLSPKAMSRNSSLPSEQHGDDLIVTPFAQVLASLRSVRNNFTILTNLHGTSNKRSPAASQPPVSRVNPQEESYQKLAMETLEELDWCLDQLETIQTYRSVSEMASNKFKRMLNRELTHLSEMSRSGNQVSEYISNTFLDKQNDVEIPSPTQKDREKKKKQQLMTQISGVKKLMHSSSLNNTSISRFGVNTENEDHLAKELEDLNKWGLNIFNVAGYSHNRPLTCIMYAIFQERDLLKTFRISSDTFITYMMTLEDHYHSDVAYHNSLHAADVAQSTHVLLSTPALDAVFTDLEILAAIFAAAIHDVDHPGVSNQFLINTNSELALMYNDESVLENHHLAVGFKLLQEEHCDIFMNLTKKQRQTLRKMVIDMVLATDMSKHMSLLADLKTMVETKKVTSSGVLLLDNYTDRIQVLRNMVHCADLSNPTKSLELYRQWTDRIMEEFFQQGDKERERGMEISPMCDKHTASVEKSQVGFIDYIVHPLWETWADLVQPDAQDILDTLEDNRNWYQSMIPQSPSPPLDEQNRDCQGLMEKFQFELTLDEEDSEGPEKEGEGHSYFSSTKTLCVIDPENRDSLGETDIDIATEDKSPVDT
Sequence of Glucocorticoid receptor (Homo sapiens) (P04150 whole entry, looked up, the tested form may be a part): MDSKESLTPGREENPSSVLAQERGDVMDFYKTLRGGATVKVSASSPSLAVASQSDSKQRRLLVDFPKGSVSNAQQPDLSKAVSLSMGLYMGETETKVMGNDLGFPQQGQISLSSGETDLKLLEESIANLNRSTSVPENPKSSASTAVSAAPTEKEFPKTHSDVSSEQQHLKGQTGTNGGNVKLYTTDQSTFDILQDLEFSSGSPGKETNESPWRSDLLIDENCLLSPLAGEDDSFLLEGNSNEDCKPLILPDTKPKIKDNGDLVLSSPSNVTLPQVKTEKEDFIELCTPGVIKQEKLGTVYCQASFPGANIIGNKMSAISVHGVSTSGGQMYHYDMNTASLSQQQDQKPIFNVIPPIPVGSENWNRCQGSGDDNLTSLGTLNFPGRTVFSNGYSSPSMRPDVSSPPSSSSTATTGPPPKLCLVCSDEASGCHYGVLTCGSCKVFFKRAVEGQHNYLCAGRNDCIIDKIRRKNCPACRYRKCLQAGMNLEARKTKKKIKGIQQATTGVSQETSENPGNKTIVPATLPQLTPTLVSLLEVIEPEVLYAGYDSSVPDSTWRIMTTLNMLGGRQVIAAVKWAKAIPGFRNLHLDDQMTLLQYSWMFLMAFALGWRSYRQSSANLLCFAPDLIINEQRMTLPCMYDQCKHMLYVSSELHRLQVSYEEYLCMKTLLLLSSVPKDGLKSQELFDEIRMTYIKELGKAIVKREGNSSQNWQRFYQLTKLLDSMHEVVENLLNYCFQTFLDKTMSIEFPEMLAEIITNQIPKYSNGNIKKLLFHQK
Sequence of Cytochrome P450 1A2 (Homo sapiens) (P05177 whole entry, looked up): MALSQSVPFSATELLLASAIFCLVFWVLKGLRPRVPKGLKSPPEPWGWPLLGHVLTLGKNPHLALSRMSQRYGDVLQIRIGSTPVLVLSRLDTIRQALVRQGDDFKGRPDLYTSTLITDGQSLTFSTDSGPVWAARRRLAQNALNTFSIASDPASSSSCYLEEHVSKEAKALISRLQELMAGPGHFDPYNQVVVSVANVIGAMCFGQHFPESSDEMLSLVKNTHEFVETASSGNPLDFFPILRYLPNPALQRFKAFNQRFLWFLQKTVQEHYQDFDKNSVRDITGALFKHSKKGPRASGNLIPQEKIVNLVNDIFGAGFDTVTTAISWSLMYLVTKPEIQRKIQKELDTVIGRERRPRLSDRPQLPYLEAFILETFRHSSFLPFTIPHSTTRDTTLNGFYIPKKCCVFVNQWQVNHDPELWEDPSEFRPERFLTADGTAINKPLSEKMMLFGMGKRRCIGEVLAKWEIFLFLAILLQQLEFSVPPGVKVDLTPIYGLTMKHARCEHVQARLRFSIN
Sequence of Dual specificity protein kinase CLK4 (Homo sapiens) (Q9HAZ1 whole entry, looked up): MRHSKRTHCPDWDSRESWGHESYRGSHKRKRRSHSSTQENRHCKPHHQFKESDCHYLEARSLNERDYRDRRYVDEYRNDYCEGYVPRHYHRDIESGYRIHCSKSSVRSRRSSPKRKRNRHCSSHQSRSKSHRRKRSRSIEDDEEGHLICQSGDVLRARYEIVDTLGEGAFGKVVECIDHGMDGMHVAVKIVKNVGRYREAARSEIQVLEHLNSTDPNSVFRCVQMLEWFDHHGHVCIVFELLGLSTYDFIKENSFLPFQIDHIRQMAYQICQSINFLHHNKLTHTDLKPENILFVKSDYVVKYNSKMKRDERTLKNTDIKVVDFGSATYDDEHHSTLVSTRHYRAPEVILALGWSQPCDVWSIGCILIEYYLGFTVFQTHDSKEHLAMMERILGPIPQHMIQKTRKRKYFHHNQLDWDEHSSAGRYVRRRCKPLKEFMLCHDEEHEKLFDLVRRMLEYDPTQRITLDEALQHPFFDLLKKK
Sequence of Cytochrome P450 2C19 (Homo sapiens) (P33261 whole entry, looked up): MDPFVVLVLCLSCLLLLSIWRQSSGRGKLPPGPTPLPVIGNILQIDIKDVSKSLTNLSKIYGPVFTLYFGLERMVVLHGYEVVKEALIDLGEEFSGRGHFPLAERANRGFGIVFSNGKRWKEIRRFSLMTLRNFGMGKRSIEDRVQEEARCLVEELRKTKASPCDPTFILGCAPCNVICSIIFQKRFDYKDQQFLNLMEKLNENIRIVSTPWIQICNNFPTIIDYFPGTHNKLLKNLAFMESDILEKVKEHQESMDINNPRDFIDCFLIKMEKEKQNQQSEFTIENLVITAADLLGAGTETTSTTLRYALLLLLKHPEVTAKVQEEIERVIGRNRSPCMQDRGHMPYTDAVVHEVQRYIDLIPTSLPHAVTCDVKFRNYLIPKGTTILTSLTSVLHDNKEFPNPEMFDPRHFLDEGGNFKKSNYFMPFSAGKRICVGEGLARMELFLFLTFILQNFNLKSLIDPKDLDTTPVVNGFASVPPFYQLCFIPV

With `Cn1cc(-c2nc3cnc(N4CCOCC4)nc3n(C3CC3)c2=O)c2ccccc21`, the Potency in test [1] was > 11.4 µM (inactive); in [3], 3.16 µM (active); in test [6] it was > 9.22 µM (inactive); in [7], > 46 µM (inactive). For the same compound, the activity change, negative = inhibition was -18.1% (inactive) in test [2], -15.3% (inactive) in test [4] and 8.36% (inactive) in [12]. For the same compound, in test [5], the activity, negative = inhibition was 11.5% (inactive). Also, in test [8], the compound was classed as inactive. The Potency result in [9], in test [10], in [11], in test [13], in [14] and in [15] was “inactive” in each case. Moreover, the Potency result in test [16] and in test [17] was “inactive” each time. The max response in test [12] (setting [20]) is 17.1%; in test [12] (setting [21]), 23.9%.

Consider `Cc1ccccc1-c1cc(NCCN2CCOCC2)ncn1`, for which the Potency in [1] was > 11.4 µM (inactive); in [3] it was 31.6 µM (active); in test [6], > 46 µM (inactive); in test [7], > 46 µM (inactive). In addition, the figures for the activity change, negative = inhibition in test [2], in [4] and in [12] were -3.13% (inactive), -3.03% (inactive) and -1.17% (inactive), respectively. Moreover, the activity, negative = inhibition in test [5] was 2.72% (inactive). Further, the compound was classed as inactive in test [8]. Further, the Potency entry in test [18], in test [13], in test [14], in [15] and in test [17] was “inactive” throughout. The max response in [12] (setting [20]) is -3.29%; in test [12] (setting [21]), -5.46%.

Consider `CNc1ccnc(-c2ccccc2OC)n1`, for which the Potency in test [1] is > 11.4 µM (inactive); in test [3], 5.01 µM (active); in test [6], > 46 µM (inactive); in [7], > 46 µM (inactive). Also, the activity change, negative = inhibition was 4.71% (inactive) in test [2], 8.86% (inactive) in test [4] and 6.44% (inactive) in test [12]. Besides, the activity, negative = inhibition in test [5] was 16.8% (inactive). In [8], the call was inactive. For the same compound, the Potency entry in test [9], in test [10], in test [13], in test [14], in [15] and in [16] was “inactive” throughout. Also, the Potency entry in [17] was “inactive”. Further, the activation in [19] was 7.18% (inactive). The max response in test [12] (setting [20]) was 21.3%; in [12] (setting [21]), 26.2%.

For the compound `CCNc1ncc2nc(-c3ccc(Cl)cc3)c(=O)n(C[C@H]3CCCO3)c2n1`, the Potency was > 11.4 µM (inactive) in [1], 0.794 µM (active) in test [3], > 9.22 µM (inactive) in test [6] and > 46 µM (inactive) in test [7]. Also, the activity change, negative = inhibition in test [2] is 25.5% (inactive); in [4], 4.01% (inactive); in [12], -12.7% (inactive). For the same compound, the outcome in test [8] was inactive. Further, the Potency result in test [9], in test [13], in test [14], in test [15], in [16] and in test [17] was “inactive” throughout. For the same compound, the figures for the max response in [12] (setting [20]) and in test [12] (setting [21]) were -16% and -29.6%, respectively.

As to `FC(F)(F)c1ccccc1-c1nccc(NCc2cccs2)n1`, the Potency is > 11.4 µM (inactive) in test [1]; 1.26 µM (active) in [3]; > 46 µM (inactive) in [6]; > 46 µM (inactive) in [7]; 2 µM (active) in test [18]; 2 µM (active) in test [11]. For the same compound, the Potency in test [16] is 11.2 µM (active). Moreover, the activity change, negative = inhibition is 2% (inactive) in [2], -3.1% (inactive) in [4] and 5.22% (inactive) in [12]. For the same compound, the activity, negative = inhibition in test [5] was -15.9% (inactive). Also, the compound was called inactive in test [8]. Also, the Potency entry in test [10], in test [13], in [14], in test [15] and in test [17] was “inactive” each time. Besides, the values for the max response in test [12] (setting [20]) and in test [12] (setting [21]) were 6.69% and 8.2%, respectively.
